Only some compounds are listed: those with a hit (about 4.2% of all), similar ones and a draw of the others.
NALP1 inh: NALP1 inflammasome inhibitors in reconstituted yeast, colorimetric, S. cerevisiae, triplicate retest | S. cerevisiae NALP1/ASC/caspase-1 growth, X-gal OD620, 72 h | inhibition, % at 10 µM | 0.61% of 280,000 active | AID 2071, 2009; in the data active = inhibition mostly above about 24%, no sharp cut-off; inactive = mostly below about 32%
NALP3 yeast inh: NALP3 inflammasome inhibitors in reconstituted yeast, primary screen, luminescence, uHTS; inhibition, % at 10 µM; 0.39% of 330,000 active; Yeast reconstituted NLRP3/ASC/caspase-1, beta-gal luminescence, 24 h;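 active = inhibition of 50% or more; inactive = inhibition below 50%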
V-ATPase pH: regulators of yeast V-ATPase proton pumping, primary screen, pHLuorin cytosolic pH fluorescence. 0.37% of 350,000 active. response, % at 10 µM. S. cerevisiae; in the data active = response mostly above about 7.3%, no sharp cut-off; inactive = mostly below about 5.4%; note: actives read high
TIM10 inh: growth inhibitors of isogenic TIM10 control yeast, primary screen, counter-screen for tim10-1 yeast inhibitor project, luminescence, uHTS; S. cerevisiae TIM10 strain growth, BacTiter-Glo luminescence, 24 h; inhibition, % at 10 µM; 1.4% of 330,000 active;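 active = inhibition of 40% or more at the single tested concentration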;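 note: wild-type TIM10 isogenic control strain grown at permissive 25 °C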
tim23-1 inh: growth inhibitors of tim23-1 mutant yeast, primary screen, luminescence, uHTS. S. cerevisiae tim23-1 growth, BacTiter-Glo luminescence, 24 h. inhibition, % at 20 µM. 1.3% of 330,000 active;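 active = growth inhibition of the mutant yeast at or above 50%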;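 note: temperature-sensitive mutant grown at 25 °C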
tim10-1 inh: growth inhibitors of tim10-1 mutant yeast, primary screen, luminescence, uHTS; S. cerevisiae tim10-1 ts strain growth, BacTiter-Glo, 24 h; inhibition, % at 20 µM; 2.2% of 330,000 active; AID 463190, 2010;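 active = inhibition of at least 40%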;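 note: mutant grown at 25 °C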
tim10-1 confirm: growth inhibitors of tim10-1 mutant yeast, confirmation, single concentration, luminescence, S. cerevisiae. shares compounds with tim10-1 inh. S. cerevisiae tim10-1 ts strain growth, BacTiter-Glo, 24 h. inhibition, % at 20 µM. 56% of 7,400 active;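 active = inhibition of yeast growth at or above a set limit in either of two repeat tests at 20 µM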;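 note: tim10-1 mutant grown at permissive 25 °C to find synthetic lethal compounds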
tim10 confirm: growth inhibitors of wild-type TIM10 yeast, confirmation, counter-screen for tim10-1 synthetic lethality project, single concentration, luminescence, S. cerevisiae; shares compounds with TIM10 inh; S. cerevisiae tim10 strain growth, BacTiter-Glo luminescence, 24 h; inhibition, % at 10 µM; 63% of 4,600 active; AID 463215, 2010;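 active = inhibition of yeast growth at or above a set limit in either of two replicates at 10 µM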; note: this counterscreen used the strain with wild-type TIM10
Large screens that a line does not name were inactive (follow-up assays come after a bar, where shown).

CN(C)CCCNS(=O)(=O)c1ccc(N2CCN(Cc3ccc4c(c3)OCO4)CC2)c([N+](=O)[O-])c1	none
S=C(NCC1CCCCC1)Nc1cccnc1	tim10-1 inh 53 | tim10-1 confirm 43
CCc1ncc(CN2CCC(C(=O)Nc3cccc(-c4cscn4)c3)CC2)cn1	none
Cc1cccc[n+]1CC(=O)c1ccc(NC(=O)c2ccccc2)cc1	none
COc1ccc(N2CCN(C(=O)c3ccc4nc(N5CCCCC5)sc4c3)CC2)cc1	TIM10 inh 40.1, tim10-1 inh 43.5 | tim10-1 confirm 33.9 | tim10 confirm 33.1
O=C(NC12CC3CC(CC(C3)C1)C2)c1ccccc1	none
COCCNC(=O)/C(C#N)=C/c1ccc(C(=O)O)cc1	none
CCOCCCNc1ncnc2c1nc1n2CCCC1	none
O=C(NCCc1c[nH]c2ccccc12)c1c(Cl)nc2sccn12	none
COc1ccc(C(C(=O)NC2CCCC2)N(Cc2cccnc2)C(=O)Cc2cccs2)c(OC)c1 (centres undefined)	none
CN(CCNC(=O)C1CCN(c2ncnc3c2nc2n3CCCCC2)CC1)Cc1ccccc1	none
O=C(Oc1c(CN2CCOCC2)cc(Cl)c2cccnc12)c1ccc(F)cc1	none
O=C(c1ccc(S(=O)(=O)Cc2cc(F)ccc2F)c([N+](=O)[O-])c1)N1CCCCC1	tim10-1 inh 44 | tim10-1 confirm 29
CC(C)NC(=S)N/N=C1\CCCCc2ccccc21	tim10-1 inh 57 | tim10-1 confirm 38
S=C(Nc1ccc(Cl)cc1)N(CCCN1CCOCC1)Cc1cccs1	tim10-1 inh 41 | tim10-1 confirm inactive
O=C(Nc1ccc(F)c(Cl)c1)N1CCCCCC1	none
Cc1ccc2c(c1)sc(-c1ccc(N(C)C)cc1)[n+]2C	TIM10 inh 85, tim10-1 inh 70 | tim10-1 confirm 74 | tim10 confirm 82
CC1CN(c2nc3c(c(=O)n(Cc4ccc(Cl)cc4)c(=O)n3C)n2C)CC(C)O1 (centres undefined)	tim10-1 inh 44 | tim10-1 confirm inactive
Cc1cc(C)c2c(=O)n(CC(=O)Nc3ccc(Br)c(C)c3)sc2n1	TIM10 inh 66.6, tim10-1 inh 72.0 | tim10-1 confirm 93.2 | tim10 confirm 93.9
O=C(Nc1nc2ccc(F)cc2s1)c1cccs1	tim10-1 inh 41 | tim10-1 confirm 32
CC(=O)Oc1ccc(/C=C2\N=C(C3CCCCC3)OC2=O)cc1	TIM10 inh 55.6, tim10-1 inh 45.5 | tim10-1 confirm 46.4 | tim10 confirm 40.7
CCOC(=O)CSc1cc(-c2ccccc2)nc2ncnn12	tim10-1 inh 44 (no result: NALP1 inh) | tim10-1 confirm 35
COc1ccc(C(Nc2ccccn2)c2c(NC(=O)c3ccco3)sc(C)c2C)cc1 (centres undefined)	tim10-1 inh 41 | tim10-1 confirm inactive
O=C(NC1CCCN(Cc2ccccc2F)C1)c1cccs1 (centres undefined)	none
COc1ccc(N(Cc2ccccc2)S(=O)(=O)c2cc(C(=O)O)ccc2Cl)cc1	none
COc1cnc(-c2ccccn2)nc1Sc1ccccc1Cl	tim10-1 inh 47 | tim10-1 confirm 34
CCSc1nc2ccccc2n1C(=O)/C=C\c1ccc(OC)c(OC)c1	TIM10 inh 52.2, tim10-1 inh 64.9 | tim10-1 confirm 55.9 | tim10 confirm inactive
COc1ccccc1-c1nc(-c2ccccn2)no1	none
C=C(C)COc1ccc(-c2n[nH]c(C)c2-c2ccc(OC)c(OC)c2)c(O)c1	TIM10 inh 40.5, tim10-1 inh 43.7 | tim10-1 confirm 33.1 | tim10 confirm 38.3
Cc1c(C(=O)N2CCN(S(=O)(=O)c3ccccc3)CC2)oc2ccc(Br)cc12	none (no result: NALP1 inh)
CCOC(=O)c1c(NC(=O)CSc2nnc(CNc3ccc(OC)cc3)n2C)sc(C)c1C	tim10-1 inh 41 | tim10-1 confirm inactive
CCc1ccc(N2CC(C(=O)Nc3nc4ccc(S(C)(=O)=O)cc4s3)CC2=O)cc1 (centres undefined)	none
O=C(CS(=O)(=O)c1ccccc1)c1cc2ccccc2oc1=O	tim10-1 inh 42.4 | tim10-1 confirm inactive
COc1cc(OC)cc(C(=O)OCC(=O)NC2CCCCCCC2)c1	none (no result: NALP1 inh, NALP3 yeast inh, TIM10 inh, tim23-1 inh, tim10-1 inh)
CCN1CCN(c2cc(N3CCc4ccccc4C3)c(F)cc2[N+](=O)[O-])CC1	TIM10 inh 41, tim10-1 inh 41 | tim10-1 confirm 32 | tim10 confirm inactive
COCCCn1nnnc1SCC(=O)Nc1nc2ccccc2s1	none
O=C(CCl)N(c1ccc(Cl)cc1)c1c[nH]c2ccccc12	TIM10 inh 41, tim10-1 inh 44 | tim10-1 confirm 36 | tim10 confirm 28
CC(C)c1onc(C(=O)Nc2cccc(Cl)c2)c1[N+](=O)[O-]	TIM10 inh 41.4, tim10-1 inh 45.0 | tim10-1 confirm 36.8 | tim10 confirm 39.0
Cc1nn(C)c(C(=O)Nc2ccc(S(=O)(=O)NC34CC5CC(CC(C5)C3)C4)cc2)c1Br	TIM10 inh 57.8, tim10-1 inh 53.9 | tim10-1 confirm 44.5 | tim10 confirm inactive
CCCN1C(=O)/C(=N\OCC(=O)NCC(F)(F)F)c2ccccc21	none
CCOC(=O)c1c(N2C(=O)CC(Sc3ccccc3C(=O)O)C2=O)sc2c1CCCC2 (centres undefined)	TIM10 inh 43.1, tim10-1 inh 53.8 | tim10-1 confirm 44.0 | tim10 confirm 40.5
CCN(CC)C(=O)CNc1ccc(C(F)(F)F)cc1[N+](=O)[O-]	none
COc1ccc(CCCc2nnc(SCC(=O)Nc3ccccc3F)o2)cc1	none
CCCc1c(O)nc(SC2CC(=O)N(c3ccc(C)c(Cl)c3)C2=O)[nH]c1=O (centres undefined)	none (no result: NALP1 inh)
CC(C)N(C(=O)c1nn(C)c2c1CSc1ccccc1-2)C1CCCCC1	tim10-1 inh 49.6 | tim10-1 confirm inactive
O=C1c2ccccc2C(=O)c2c1ccc1c(=O)n(C3CCCCC3)[nH]c21	TIM10 inh 50.5, tim10-1 inh 49.5 | tim10-1 confirm 39.0 | tim10 confirm 53.6
N#Cc1ccc(Cn2ccnc2C(=O)Nc2ccccc2)cc1	tim10-1 inh 57 | tim10-1 confirm inactive
CCOc1ccc(C(=O)CN2CCN(S(=O)(=O)c3ccc(OC)cc3)CC2)cc1	tim10-1 inh 42 | tim10-1 confirm 42
O=C(CNC(=O)c1ccccc1)OCc1nnc(-c2ccccc2)o1	none (no result: NALP1 inh)
COc1ccc(OC)c(CCNC(=O)c2ccc(NC3=NC4CS(=O)(=O)CC4S3)cc2)c1 (centres undefined)	none
